Results filed as inconclusive are left out. A number with no mark means an inactive call. The call rests on the fitted dose curve.
On the % scale 0 is the no-effect control and ±100 the full control effect.

This assay is described as follows: p53 small molecule agonists, cell-based qHTS assay with rat liver microsomes (AID 1963578). The conditions noted are these: HCT-116 p53RE-bla, beta-lactamase ratio, 16 h; series mostly up to 66 µM; activation: at the top concentration. The source says:
U.S. Tox21 Program National Center for Advancing Translational Sciences [NCATS] Division of Preclinical Innovation [DPI] U.S. Environmental Protection Agency [EPA] National Institutes of Environmental Health Sciences [NIEHS] National Toxicology Program [NTP] U.S. Food and Drug Administration [FDA] Tox21 Assay Overview: p53, a tumor suppressor protein, is activated following cellular insult, including DNA damage and other cellular stresses. The activation of p53 regulates cell fate by inducing DNA repair, cell cycle arrest, apoptosis, or cellular senescence. The activation of p53, therefore, is a good indicator of DNA damage and other cellular stresses. […] The activation of the reporter gene under culture conditions can be detected by fluorescence intensity. This cell line was used to screen the Tox21 10K compound library in the condition of presence of rat liver microsomes and to identify agonists that activate the p53 signaling pathway after in vitro metabolic activation (Ooka et al., Archive of Toxicology 96:1975-1987, 2022).
Tox21 Assay Protocol Summary: The p53RE-bla cells were dispensed at 4,000cells/3ul/well in 1536-well black-clear bottom plates. After the assay plates were incubated at 37 C, 5% CO2 incubator for 5 hours, 23 nL of compounds dissolved in DMSO, positive controls or DMSO only was transferred to the assay plate. Following compound addition, 3 uL of rat liver microsomes (Molecular Toxicology, Boone, NC) at final concentration of 0.5 mg/mL and 1uL of Beta-Nicotinamide adenine dinucleotide 2-phosphate (NADPH) at final concentration of 0.5 mg/mL were transferred to the assay plate. The plates were incubated at 37 C for 16 hours. 1 uL of LiveBLAzer detection mixture was added to each well and the plates were incubated at room temperature in the dark for 2 h.
Consider `CCCC(=O)OCCC(C)C`, for which the “activation” value is 3.87%.
Take `C#CCN[C@@H]1CCc2ccccc21`: the “activation” value is 4.16% [at 30.3 µM].
For `O=C(O)c1cc(C(=O)O)c(C(=O)O)cc1C(=O)O`, the “activation” value is 11.2%.
Under `O=C(O)c1ccccc1NCCc1ccccc1` stands 1.12% [at 30.3 µM]; under `C=CC1CO1` (stereo not given), 6.94%; under `CN1CCN(c2cc3c(cc2F)c(=O)c(C(=O)O)cn3-c2ccc(F)cc2)CC1`, -4.48% [at 30.3 µM].
Under `CS(=O)(=O)c1ccc(-c2cn3ccccc3n2)cc1` stands 6.21% [at 30.3 µM]; under `CC(C)(O)c1ccc(CNC(=O)c2cccnc2Oc2ccc3nonc3c2)cc1`, -1.05%; under `O=C(O)c1ccncc1`, -1.71%.
Under `CCCCCCCCCCCCCCCCC(=O)O` stands -0.64% [at 30.3 µM]; under `CC(C)C[P+](C)(CC(C)C)CC(C)C`, 0.613%; under `NC(=O)c1ncn([C@@H]2O[C@H](CO)[C@@H](O)[C@H]2O)c1N`, 0.248% [at 30.3 µM].
`BrCCCCCBr`: the “activation” value is -1.56%.
Under `CN1C(=O)N(c2ccccc2Br)Cc2cnc(Nc3ccc4c(c3)OCC(CO)O4)nc21` (stereo not given) stands -3.1%.
The figure for `COc1cc2[nH]c(=O)[nH]c(=O)c2cc1OC` is -3.27% [at 30.3 µM]; for `Nc1ncnc2c1ncn2[C@@H]1O[C@H](CO)[C@@H](O)[C@H]1O` it is 5.5% [at 30.3 µM].
`O=C1c2ccccc2C(=O)C1c1nc2ccccc2c(Br)c1O`: the “activation” value is -3.55%.
Under `CN1CCCCC1CCN1c2ccccc2Sc2ccc(S(C)=O)cc21` (stereo not given) stands 0.502% [at 30.3 µM].
Under `c1ccc(CNCCNCc2ccccc2)cc1` stands -1.46% [at 30.3 µM]; under `CCC1(C)NC(=O)NC1=O` (stereo not given), -2.28%.
As to `CN1C(=O)N(C)C(O)C1O` (stereo not given), the “activation” value is -2.57%.
The figure for `CCc1ccc(O)c(OC)c1` is 1.19%; for `Oc1cc(O)c(Cl)cc1Cl` it is 0.646%; for `CC(C)C(=O)Nc1cccc(C(F)(F)F)c1` it is -0.935% [at 30.3 µM].
The figure for `COc1cc2c(cc1OC)CN(C(=O)[C@H](C)N[C@@H](CCc1ccccc1)C(=O)O)[C@H](C(=O)O)C2` is 0% [at 30.3 µM].
Under `Cc1ccc(=O)n(-c2ccccc2)c1` stands 0.0881% [at 30.3 µM]; under `CC1=C(C(=O)OC(C)C)C(c2cccc([N+](=O)[O-])c2)C(C(=O)OC2CN(C(c3ccccc3)c3ccccc3)C2)=C(N)N1` (stereo not given), 3.55% [at 30.3 µM]; under `Cc1cc(CC(=O)O)c(C)n1-c1ccc(Cl)cc1`, 1.15% [at 30.3 µM].
On to `Cc1cc(=O)[nH]c(=O)[nH]1`, for which the “activation” value was -0.17%.
In the case of `NC(=O)C(=O)N/N=C/c1ccc([N+](=O)[O-])o1`, the “activation” value is 4.23% [at 30.3 µM].
On to `CN1CCCN=C1COC(=O)C(O)(c1ccccc1)C1CCCCC1` (stereo not given), for which the “activation” value was -0.422% [at 30.3 µM].
Under `OCCC(F)(F)C(F)(F)C(F)(F)C(F)(F)C(F)(F)C(F)(F)C(F)(F)C(F)(F)F` stands 3.09%.
The figure for `CCCCCCCCCCCCCCNCCO` is 0.326% [at 30.3 µM]; for `Cc1cccc2sc(N)nc12` it is -1.2%.
As to `CC(C)OC(=O)C(C(=O)OC(C)C)=C1SC=CS1`, the “activation” value was -6.06% [at 30.3 µM].
The figure for `COS(=O)(=O)C(F)(F)F` is -8.04%.
Under `CN1CCOC(c2ccccc2)c2ccccc2C1` (stereo not given) stands -0.92% [at 30.3 µM]; under `CCCC1CCC(=O)O1` (stereo not given), 2.41%.
Regarding `O=c1c2ccccc2nnn1CCl`, the “activation” value was -0.335%.
The figure for `CCCCCCC/C=C/C=O` is 0.12%.

The values are drawn from PubChem BioAssay (Tox21).
